Results: PubChem BioAssay (EPA / NIEHS)
Activity calls are given as the source filed them. Rule for the calls: active = hit-call score of the fitted dose curve at least 0.9, where 1 is the maximum; inactive = score below 0.9.

Tests used:
[1] = read-out: Macrophage colony-stimulating factor (MCSF), CSF1 (gene 1435); experiment: BSK_hDFCGF_MCSF: BioMAP Diversity Plus: hDFCGF Assay for Macrophage colony-stimulating factor (MCSF) Biomarker Activity (AID 2283060); details: primary human foreskin fibroblasts; actives raise or lower the signal
How it was run: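 Primary human foreskin fibroblasts dosed with chemical; 24 h later, M-CSF quantified by ELISA; curves fitted in both directions vs DMSO negative control.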

[2] = BSK_hDFCGF_SRB: Viability Assessment in the BioMAP Diversity Plus: hDFCGF Assay (AID 2283061); details: primary human foreskin fibroblasts;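 note: cells exposed to compound for 24 h before the read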
How it was run: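 Readout is SRB absorbance at 560 nm, reflecting total protein in parallel cultures of human foreskin fibroblasts harvested 24 h after chemical dosing. Activity was fitted bidirectionally relative to DMSO.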

[3] = read-out: TIMP metallopeptidase inhibitor 1 (TIMP1), TIMP1 (gene 7076); experiment: BSK_hDFCGF_TIMP1: BioMAP Diversity Plus: hDFCGF Assay for TIMP metallopeptidase inhibitor 1 (TIMP1) Biomarker Activity (AID 2283062); details: primary human foreskin fibroblasts; actives raise or lower the signal
How it was run: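 Human skin fibroblasts (primary), hDFCGF system; compound exposure 24 h; TIMP-1 by ELISA; bidirectional fit vs DMSO negative control; overt cytotoxicity by SRB in parallel wells.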

[4] = read-out: Monokine induced gamma interferon (MIG), CXCL9 (gene 4283); experiment: BSK_hDFCGF_MIG: BioMAP Diversity Plus: hDFCGF Assay for Monokine induced gamma interferon (MIG) Biomarker Activity (AID 2283063); details: primary human foreskin fibroblasts; actives raise or lower the signal
How it was run: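 Chemicals were added to primary human foreskin fibroblast cultures, which were sampled 24 h later. MIG levels were then quantified by ELISA and responses fitted in both directions relative to DMSO.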

[5] = read-out: Matrix Metallopeptidase 1 (MMP1), MMP1 (gene 4312); experiment: BSK_hDFCGF_MMP1: BioMAP Diversity Plus: hDFCGF Assay for Matrix Metallopeptidase 1 (MMP1) Biomarker Activity (AID 2283064); details: primary human foreskin fibroblasts; actives raise or lower the signal
How it was run: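 Primary human foreskin fibroblasts exposed to chemicals for 24 h; MMP1 measured by ELISA. Cytotoxicity tracked by SRB staining in parallel cultures; bidirectional fit relative to DMSO.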

[6] = read-out: Vascular cell adhesion molecule 1 (VCAM1), VCAM1 (gene 7412); experiment: BSK_hDFCGF_VCAM1: BioMAP Diversity Plus: hDFCGF Assay for Vascular cell adhesion molecule 1 (VCAM1) Biomarker Activity (AID 2283065); details: primary human foreskin fibroblasts; actives raise or lower the signal;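 for AC50: VCAM-1 protein level quantified by ELISA after 24 h chemical exposure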
How it was run: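 Human foreskin fibroblast primary cells, chemical exposure 24 h; VCAM-1 by ELISA; bidirectional fit, DMSO = negative control/baseline.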

[7] = read-out: Plasminogen activator inhibitor-1 (PAI1), SERPINE1 (gene 5054); experiment: BSK_hDFCGF_PAI1: BioMAP Diversity Plus: hDFCGF Assay for Plasminogen activator inhibitor-1 (PAI1) Biomarker Activity (AID 2283066); details: primary human foreskin fibroblasts; actives raise or lower the signal
How it was run: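 PAI-1 levels, determined by ELISA, served as the endpoint in human foreskin fibroblast cultures exposed to compound for 24 h, with DMSO as baseline.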

[8] = read-out: Intercellular Adhesion Molecule 1 (ICAM1), ICAM1 (gene 3383); experiment: BSK_KF3CT_ICAM1: BioMAP Diversity Plus: KF3CT Assay for Intercellular Adhesion Molecule 1 (ICAM1) Biomarker Activity (AID 2283067); details: primary human keratinocytes with fibroblasts; actives raise or lower the signal
How it was run: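 ICAM-1 levels are measured by ELISA 24 h after dosing a primary human co-culture of keratinocytes and foreskin fibroblasts. Activity in either direction is fitted relative to DMSO vehicle.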

[9] = read-out: Interferon-gamma inducible Protein 10 (IP10), CXCL10 (gene 3627); experiment: BSK_KF3CT_IP10: BioMAP Diversity Plus: KF3CT Assay for Interferon-gamma inducible Protein 10 (IP10) Biomarker Activity (AID 2283068); details: primary human keratinocytes with fibroblasts; actives raise or lower the signal
How it was run: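 ELISA read-out of IP-10 after 24 h chemical dosing of human skin primary co-culture (keratinocytes, foreskin fibroblasts). Gain or loss of signal relative to DMSO, bidirectional curve fit.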

[10] = read-out: Interleukin-1 alpha (IL1a), IL1A (gene 3552); experiment: BSK_KF3CT_IL1a: BioMAP Diversity Plus: KF3CT Assay for Interleukin-1 alpha (IL1a) Biomarker Activity (AID 2283070); details: primary human keratinocytes with fibroblasts; actives raise or lower the signal
How it was run: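 Primary human keratinocyte plus foreskin fibroblast co-culture, dosed and measured at 24 h in 96-well plates. IL-1a level quantified by ELISA; bidirectional fit relative to DMSO.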

[11] = read-out: TIMP metallopeptidase inhibitor 2 (TIMP2), TIMP2 (gene 7077); experiment: BSK_KF3CT_TIMP2: BioMAP Diversity Plus: KF3CT Assay for TIMP metallopeptidase inhibitor 2 (TIMP2) Biomarker Activity (AID 2283071); details: primary human keratinocytes with fibroblasts; actives raise or lower the signal
How it was run: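 Keratinocyte–fibroblast co-culture, 24 h exposure; TIMP-2 ELISA, DMSO-normalised bidirectional fit. Parallel SRB (0.1%, TCA-fixed, 560 nm) total-protein staining gauges cytotoxicity.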

[12] = read-out: Transforming growth factor beta 1 (TGFb1), TGFB1 (gene 7040); experiment: BSK_KF3CT_TGFb1: BioMAP Diversity Plus: KF3CT Assay for Transforming growth factor beta 1 (TGFb1) Biomarker Activity (AID 2283072); details: primary human keratinocytes with fibroblasts; actives raise or lower the signal
How it was run: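 Signal changes in either direction, relative to DMSO, define activity here. TGF-b1 is read by ELISA from a human keratinocyte-fibroblast co-culture 24 h post-dose.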

[13] = read-out: C-C motif chemokine 2 (Homo sapiens) (UniProt P13500); experiment: BSK_KF3CT_MCP1: BioMAP Diversity Plus: KF3CT Assay for Monocyte Chemoattractant Protein 1 (MCP1/CCL2) Biomarker Activity (AID 2283073); details: primary human keratinocytes with fibroblasts; actives raise or lower the signal
How it was run: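 ELISA readout of MCP-1 after 24 h chemical dosing of a human skin primary co-culture of keratinocytes and foreskin fibroblasts. Activity was fitted in both directions against DMSO.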

[14] = read-out: Matrix Metallopeptidase 9 (MMP9), MMP9 (gene 4318); experiment: BSK_KF3CT_MMP9: BioMAP Diversity Plus: KF3CT Assay for Matrix Metallopeptidase 9 (MMP9) Biomarker Activity (AID 2283074); details: primary human keratinocytes with fibroblasts; actives raise or lower the signal;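 for AC50: MMP9 protein level quantified by ELISA in the co-culture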
How it was run: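 Human keratinocyte and foreskin fibroblast co-culture exposed to chemicals for 24 h; MMP9 biomarker measured by ELISA, bidirectional fitting relative to DMSO; cytotoxicity tracked by SRB total protein staining in parallel cultures.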

[15] = read-out: urokinase plasminogen activator (uPA), PLAU (gene 5328); experiment: BSK_KF3CT_uPA: BioMAP Diversity Plus: KF3CT Assay for urokinase plasminogen activator (uPA) Biomarker Activity (AID 2283075); details: primary human keratinocytes with fibroblasts; actives raise or lower the signal
How it was run: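 Primary human keratinocyte/foreskin fibroblast co-culture exposed to chemical; uPA measured by ELISA at 24 h. Bidirectional fit versus DMSO, with parallel SRB total-protein staining for cytotoxicity.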

CD40, CD40 (gene 958) = experiment: BSK_LPS_CD40: BioMAP Diversity Plus: LPS Assay for CD40 Biomarker Activity (AID 2283076); details: primary human HUVEC with PBMC; actives raise or lower the signal
How it was run: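 Cells were dosed, incubated 24 h, then assayed for CD40 by ELISA. Gain or loss of signal was analysed relative to DMSO controls. The culture paired human umbilical vein endothelium with peripheral blood mononuclear cells.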

[16] = read-out: E-selectin (Homo sapiens) (UniProt P16581); experiment: BSK_LPS_Eselectin: BioMAP Diversity Plus: LPS Assay for Eselectin Biomarker Activity (AID 2283077); details: primary human HUVEC with PBMC; actives raise or lower the signal
How it was run: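 Primary human vascular co-culture (endothelium plus PBMC) was dosed with chemical, then E-selectin quantified by ELISA at 24 h. Endpoint values derive from bidirectional curve fitting relative to DMSO.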

[17] = read-out: Interleukin-8 (IL8), CXCL8 (gene 3576); experiment: BSK_LPS_IL8: BioMAP Diversity Plus: LPS Assay for Interleukin-8 (IL8) Biomarker Activity (AID 2283078); details: primary human HUVEC with PBMC; actives raise or lower the signal
How it was run: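 Readout is IL-8 by ELISA, taken 24 h after compounds were added to LPS-stimulated endothelial/PBMC co-cultures. Both increases and decreases relative to DMSO control were scored through bidirectional fitting.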

[18] = BSK_LPS_SRB: Viability Assessment in the BioMAP Diversity Plus: LPS Assay (AID 2283079); details: primary human HUVEC with PBMC;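 note: total protein by sulforhodamine B absorbance as a cytotoxicity measure; measured one day after compound addition; fitted in both directions against DMSO so loss or gain of signal counts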
How it was run: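 Readout is SRB absorbance at 560 nm (0.1% stain, TCA-fixed parallel cultures) as a total-protein cytotoxicity measure. Cells: primary human umbilical vein endothelium plus peripheral blood mononuclear cells, 24 h after chemical exposure; DMSO served as baseline.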

E-selectin (Homo sapiens), sequence (P16581 whole entry, looked up): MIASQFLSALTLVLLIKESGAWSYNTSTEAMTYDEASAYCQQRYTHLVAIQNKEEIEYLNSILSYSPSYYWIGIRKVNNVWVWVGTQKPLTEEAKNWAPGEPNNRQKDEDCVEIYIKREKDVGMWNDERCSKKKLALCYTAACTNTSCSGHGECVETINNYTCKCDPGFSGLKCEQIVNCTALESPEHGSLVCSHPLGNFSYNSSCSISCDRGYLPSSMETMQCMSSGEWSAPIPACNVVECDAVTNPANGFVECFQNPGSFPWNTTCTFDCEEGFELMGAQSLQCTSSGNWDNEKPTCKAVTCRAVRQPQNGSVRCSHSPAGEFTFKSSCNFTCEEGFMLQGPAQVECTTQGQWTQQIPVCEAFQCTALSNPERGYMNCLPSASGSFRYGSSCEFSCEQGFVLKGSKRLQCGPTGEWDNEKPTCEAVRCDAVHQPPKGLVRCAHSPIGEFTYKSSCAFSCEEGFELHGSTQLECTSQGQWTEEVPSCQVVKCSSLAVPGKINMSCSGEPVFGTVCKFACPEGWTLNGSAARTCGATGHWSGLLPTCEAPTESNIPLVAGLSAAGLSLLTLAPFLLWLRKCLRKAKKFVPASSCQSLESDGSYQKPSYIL

## C[C@H]1[C@H](c2ccc(Cl)cc2)SC(=O)N1C(=O)NC1CCCCC1
[1]
  AC50: 9.15 µM (active)
[2]
  AC50: 8.97 µM (active)
[3]
  outcome: inactive
[4]
  outcome: inactive
[5]
  AC50: 5.43 µM (active)
[6]
  outcome: inactive
[7]
  outcome: inactive
[8]
  outcome: inactive
[9]
  outcome: inactive
[10]
  outcome: inactive
[11]
  outcome: inactive
[12]
  outcome: inactive
[13]
  outcome: inactive
[14]
  AC50: 9.22 µM (active)
[15]
  outcome: inactive
CD40, CD40 (gene 958)
  outcome: inactive
[16]
  outcome: inactive
[17]
  outcome: inactive
[18]
  AC50: 10.9 µM (active)

## O=C(Nc1ccccc1)Nc1cnns1
[1]
  outcome: inactive
[2]
  outcome: inactive
[3]
  outcome: inactive
[4]
  outcome: inactive
[5]
  outcome: inactive
[6]
  outcome: inactive
[7]
  outcome: inactive
[8]
  outcome: inactive
[9]
  outcome: inactive
[10]
  outcome: inactive
[11]
  outcome: inactive
[12]
  outcome: inactive
[13]
  outcome: inactive
[14]
  outcome: inactive
[15]
  outcome: inactive
CD40, CD40 (gene 958)
  outcome: inactive
[16]
  outcome: inactive
[17]
  outcome: inactive
[18]
  outcome: inactive

## Oc1ccc(Cl)cc1Cc1ccccc1
[1]
  AC50: 14.7 µM (active) [middle of 7 runs]
[6]
  AC50: 14.5 µM (active) [middle of 7 runs]
[7]
  AC50: 24.5 µM (active) [middle of 6 runs]
CD40, CD40 (gene 958)
  AC50: 21.1 µM (active) [middle of 7 runs]
[16]
  AC50: 31.3 µM (active) [middle of 6 runs]
[17]
  AC50: 35.3 µM (active) [middle of 7 runs]
[18]
  AC50: 29.3 µM (active) [middle of 7 runs]

## CNC(=O)Oc1ccccc1OC(C)C
[1]
  outcome: inactive
[2]
  outcome: inactive
[3]
  outcome: inactive
[4]
  outcome: inactive
[5]
  AC50: 2.38 µM (active)
[6]
  outcome: inactive
[7]
  outcome: inactive
[8]
  outcome: inactive
[9]
  outcome: inactive
[10]
  AC50: 0.987 µM (active)
[11]
  outcome: inactive
[12]
  outcome: inactive
[13]
  AC50: 0.147 µM (active)
[14]
  outcome: inactive
[15]
  outcome: inactive
CD40, CD40 (gene 958)
  outcome: inactive
[16]
  outcome: inactive
[17]
  outcome: inactive
[18]
  outcome: inactive

## OCCOc1ccccc1
[1]
  outcome: inactive
[2]
  outcome: inactive
[3]
  outcome: inactive
[4]
  outcome: inactive
[5]
  outcome: inactive
[6]
  outcome: inactive
[7]
  outcome: inactive
[8]
  outcome: inactive
[9]
  outcome: inactive
[10]
  outcome: inactive
[11]
  outcome: inactive
[12]
  outcome: inactive
[13]
  outcome: inactive
[14]
  outcome: inactive
[15]
  outcome: inactive
CD40, CD40 (gene 958)
  outcome: inactive
[16]
  outcome: inactive
[17]
  outcome: inactive
[18]
  outcome: inactive

## COP(=S)(OC)Oc1ccc(SC)c(C)c1
[1]
  outcome: inactive
[2]
  outcome: inactive
[3]
  outcome: inactive
[4]
  outcome: inactive
[5]
  AC50: 9.5 µM (active)
[6]
  outcome: inactive
[7]
  outcome: inactive
[8]
  outcome: inactive
[9]
  outcome: inactive
[10]
  outcome: inactive
[11]
  outcome: inactive
[12]
  outcome: inactive
[13]
  outcome: inactive
[14]
  outcome: inactive
[15]
  outcome: inactive
CD40, CD40 (gene 958)
  outcome: inactive
[16]
  outcome: inactive
[17]
  outcome: inactive
[18]
  AC50: 30.6 µM (active)
